Results taken from PubChem BioAssay AID1650 (Southern Research Specialized Biocontainment Screening …, 2009).
Measured potencies and affinities stand elsewhere. Activity calls are given as the source filed them. No rule for the calls is given here.

Assay: mammalian cell viability reduction – secondary assay, cytotoxicity control for West Nile virus antiviral project, dose response (AID 1650)
Details: Mammalian host cell viability, cytotoxicity counter-screen; series mostly up to 20 µM; viability: at the top concentration

Row | SMILES | viability
1 | CN(C)CCN(CC1CCCN(Cc2ccccc2F)C1)C(=O)Cc1ccc(F)c(F)c1 (centres undefined) | 89.5% (inactive)
2 | O=C(N/N=C/c1c(O)n(CCc2ccccc2)c(=O)[nH]c1=O)c1ccccc1O | 95.3% (inactive)
3 | Cc1ccc2c(c1)[C@@H]1CN(C)CC[C@@H]1N2C(=O)Nc1cccc(C(F)(F)F)c1 | 81.5% [at 10 µM] (inactive)
4 | O=c1c2ccccc2nc(/C=C/c2ccccc2O)n1-c1ccccc1O | 75.6% (inactive)
5 | CC(C)c1oc(=O)cc2c1[C@@H](O)[C@H]1OC(=O)[C@@]3(C)CC[C@@H](O)[C@@]2(C)C13 (some centres undefined) | 86.6% [at 10 µM] (inactive)
6 | CCN(CC)c1nc2c(C)cccn2c(=O)c1C=C1C(=O)NC(=O)NC1=O | 93.5% (inactive)
7 | CC(C)c1oc(=O)cc2c1[C@@H](O)[C@H]1OC(=O)[C@@]3(C)C[C@@H](O)[C@@H](O)[C@@]2(C)C13 (some centres undefined) | 92.9% [at 10 µM] (inactive)
8 | O=C1/C(=C\c2ccccc2)C2OCC=C3CN4CCC56c7ccccc7N1C5C2C3CC46 (centres undefined) | 78.2% (inactive)
9 | c1ccc2c(c1)Sc1ccccc1N2CC1CN2CCC1CC2 (centres undefined) | 87% [at 10 µM] (inactive)
